In all, about 220,000 compounds went through this assay and about 5,700 (2.6%) were called active. Another 18% or so got no clear call; they are omitted. The call rests on the fitted dose curve; in most records, active means well fitted inhibition curve with a large enough effect; inconclusive means small, poorly fitted or top-dose-only effect; inactive means no such curve, though single readings can be large or run the other way. The sample as a whole holds a higher share of actives than the screen did.
biological target: Lysine-specific demethylase 5B (Homo sapiens) (UniProt Q9UGL1); assay: Primary screen for KDM5B Histone Demethylases FDH-coupled qHTS; details: FDH-coupled NADH fluorescence (FDH is formaldehyde dehydrogenase); series mostly up to 57.7 µM; further: nearly all actives have a fitted effect of over 70% in size
Summary of the method: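 Measured: NADH fluorescence change, 30 min, RT. System: KDM5BΔAP 200 nM final, H3K4me3 peptide, α-KG, Fe(II), ascorbate, NAD⁺ plus FDH, pH 7.5 HEPES. Compounds: titrated, 10 min pre-incubation with enzyme.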
Potency means the concentration at half of the fitted maximal effect.

Chain of Lysine-specific demethylase 5B (Homo sapiens) (Q9UGL1 whole entry, looked up): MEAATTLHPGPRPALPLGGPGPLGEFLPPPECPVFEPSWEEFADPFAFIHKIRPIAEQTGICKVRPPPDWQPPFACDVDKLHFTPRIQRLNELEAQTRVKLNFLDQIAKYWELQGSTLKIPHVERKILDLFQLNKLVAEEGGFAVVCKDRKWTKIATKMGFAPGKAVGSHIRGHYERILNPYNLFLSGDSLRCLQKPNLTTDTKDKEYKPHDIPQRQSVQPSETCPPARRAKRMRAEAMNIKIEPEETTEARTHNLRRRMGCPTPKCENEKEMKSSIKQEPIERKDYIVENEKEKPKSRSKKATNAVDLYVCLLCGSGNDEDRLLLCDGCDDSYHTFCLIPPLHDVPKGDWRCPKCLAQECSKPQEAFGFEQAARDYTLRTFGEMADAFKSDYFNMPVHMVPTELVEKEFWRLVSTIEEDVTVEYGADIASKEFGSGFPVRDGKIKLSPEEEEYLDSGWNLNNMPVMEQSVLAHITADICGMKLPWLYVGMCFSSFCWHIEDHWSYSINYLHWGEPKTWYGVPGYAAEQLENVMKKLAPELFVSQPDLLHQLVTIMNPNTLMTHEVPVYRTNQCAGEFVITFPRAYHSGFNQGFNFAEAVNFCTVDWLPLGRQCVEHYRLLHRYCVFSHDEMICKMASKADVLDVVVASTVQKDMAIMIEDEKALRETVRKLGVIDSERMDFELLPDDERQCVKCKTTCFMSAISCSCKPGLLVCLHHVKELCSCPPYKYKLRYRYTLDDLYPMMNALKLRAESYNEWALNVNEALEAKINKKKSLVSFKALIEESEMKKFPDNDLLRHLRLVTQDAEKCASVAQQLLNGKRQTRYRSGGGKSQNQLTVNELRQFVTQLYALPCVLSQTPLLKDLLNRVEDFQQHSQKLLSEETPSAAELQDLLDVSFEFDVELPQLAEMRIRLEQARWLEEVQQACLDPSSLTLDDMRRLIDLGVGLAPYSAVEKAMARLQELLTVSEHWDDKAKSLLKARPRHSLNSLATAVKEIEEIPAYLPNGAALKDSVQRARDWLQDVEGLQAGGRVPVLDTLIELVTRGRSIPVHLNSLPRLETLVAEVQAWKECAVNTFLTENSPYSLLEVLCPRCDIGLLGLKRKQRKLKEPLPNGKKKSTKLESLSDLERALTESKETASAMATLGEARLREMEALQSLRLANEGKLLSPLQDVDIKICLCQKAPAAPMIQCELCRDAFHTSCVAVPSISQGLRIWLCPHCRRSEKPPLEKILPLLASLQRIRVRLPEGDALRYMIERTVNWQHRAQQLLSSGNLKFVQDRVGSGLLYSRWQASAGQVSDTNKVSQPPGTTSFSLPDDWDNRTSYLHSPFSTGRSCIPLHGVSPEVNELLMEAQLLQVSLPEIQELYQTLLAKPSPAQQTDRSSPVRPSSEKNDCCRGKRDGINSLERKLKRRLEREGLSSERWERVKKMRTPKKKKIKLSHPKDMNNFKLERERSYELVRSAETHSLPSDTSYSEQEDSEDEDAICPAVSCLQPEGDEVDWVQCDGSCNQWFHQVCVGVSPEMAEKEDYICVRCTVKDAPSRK

Potency, inactive:
CCOC(=O)c1ccc(NC(=O)CCn2ccn3nc4c(c3c2=O)CCCC4)cc1
Cc1csc2nc(COc3ccc(NC(=O)C4CCCCC4)cc3)cc(=O)n12
Cc1ccc(CCC(=O)NCc2cccnc2)cc1
C=CCNC(=O)Nc1cc(NC(=O)Nc2ccccc2)ccc1C
COc1cccc(C2Cn3nnc(-c4nc(-c5ccccc5F)no4)c3CO2)c1 (configuration not stated)
O=C(Nc1cccc(S(=O)(=O)N2CCCC2)c1)c1cccc2cccnc12
O=C(Cn1nc2c(cc1=O)CCCC2)Nc1cc(C(F)(F)F)ccc1Cl
CCOC(=O)C(=O)Nc1ccc(C(=O)OC)cc1
CCNCc1ccccc1C(F)(F)F
Cc1ccc(NC(=O)c2cn3c4c(ccc(Cl)c4c2=O)OC(C)C3)cc1C (configuration not stated)
C=CCNC(=O)C1N(C(C)C)C(=O)C12CCCCC2 (configuration not stated)
COc1ccc(CC(=O)NC[C@@H]2C=C(C)[C@H](Cc3nc4ccncc4[nH]3)C[C@H]2C(C)C)cc1
Cc1ccc2nc(COc3ccc(NC(=O)COc4ccccc4F)cc3)cc(=O)n2c1
CSc1ccc(CNC(=O)c2cc3c(s2)CCCC3)cc1
CCCCC(c1nnnn1CS(=O)(=O)c1ccc(C)cc1)N1CCC(C(N)=O)CC1 (configuration not stated)
O=C(c1ccccc1F)N1CCC(c2nn(-c3ccc(Cl)cc3)c(=O)[nH]2)CC1
CC(=O)N1CCN(C(=O)C[C@@H]2c3nc(NC(=O)c4cccs4)sc3C[C@@H]3[C@](C)(CO)[C@H](O)CC[C@]32C)CC1
O=C(CSc1nnc(-c2ccccc2)c2ccccc12)c1ccc2c(c1)OCCCO2
CCN1CCC(N(C(=O)c2cc3ccccc3n2C)C2CC2)CC1
Cc1ccc(Nc2cc(C)nc3c(C)c(C)cc([N+](=O)[O-])c23)c(C)c1
O=C(O)C/C(=C/c1cccc(Cl)c1)c1nc2ccccc2o1
Cc1cc(NC(=O)Nc2c(C3=CCCCC3)c(C)nn2C)ccc1Br
NCc1ccccc1-c1cccc(C(F)(F)F)c1
Cn1c(=O)[nH]c(=O)c2c1nc(N1CCC(Cc3ccccc3)CC1)n2CCCc1ccccc1
O=C(c1ccoc1)N1CCCN(C(=O)C2COc3ccccc3C2)CC1 (configuration not stated)
O=C(NC1CCCN(c2cc(-c3ccccc3)[nH]n2)C1)c1cccc(Cl)c1 (configuration not stated)
COC(=O)[C@@H]1CN(C(=O)c2cccnc2)CCN1C(C)=O
CCCS(=O)(=O)N1CCC2(CC1)C(OC)C(=O)N2CC1CC1 (configuration not stated)
COc1ccc(C(=O)N2CCCC3(C2)C(=NC2CCCC2)NC(=O)N3c2cc(F)cc(F)c2)cc1 (configuration not stated)
Cc1noc(C)c1CC(=O)N1CCC(c2n[nH]c(=O)n2Cc2ccc(F)cc2)CC1
Cc1cccc(NC(=O)Nc2ccc(OCc3ccccc3)cc2)n1
O=C(c1ccccc1F)N1CCC2(CC1)C(=O)NN=C2C1CC1
CCc1ccc(OCC(=O)Nc2ccc(S(=O)(=O)NC(C)(C)C)cc2)cc1
CCc1c(C)sc(NC(=O)C(CC)CC)c1C#N
CCCCn1cnc2c1c(=O)n(CC(=O)Nc1ccccc1C)c(=O)n2CCCC
CNC(=O)c1cccc(CNC(=O)C=C(C)C)c1
COCCn1c(C(=O)NCc2ccncc2)nc2ccccc2c1=O
CCc1c(C(=O)Nc2ccc3nc(C)sc3c2)cnn1-c1ccc(OC)nn1
COc1ccc(-c2cc(C(=O)N3CCN(CC(=O)N4CCOCC4)CC3)c3ccccc3n2)cc1
CC1CCN(c2nc3ccccc3nc2C(C#N)S(=O)(=O)c2cccc(Cl)c2)CC1 (configuration not stated)
COc1ccc(CNC(=O)c2ccc3oc(C(C)C)nc3c2)cc1
Cc1cccc(NC(=O)CSCC(=O)Nc2nnc(C3CC3)s2)c1
O=C(c1ccsc1)N1CCN(c2nnc3ccc(C(F)(F)F)cn23)CC1
O=[S+]([O-])(Nc1ccccc1)c1ccc2c(c1)OCCN(Cc1cccs1)C2
O=C(NC1CCCCC1)c1ccc(Cn2c(SCc3ccccc3)nc3cccnc32)cc1
CCCCN1C(=O)NC(c2ccc(OC)cc2)C2=C1COC2=O (configuration not stated)
Cc1oc(-c2cccs2)nc1CC(=O)N1CCCC1c1ccccc1 (configuration not stated)
CC(C)(C)Sc1ccc2nn(CC(=O)NCc3ccccc3Cl)c(=O)n2n1
CC1(c2cccnc2)N(Cc2ccccc2)C(=O)OC12CCN(C(=O)c1cccc(Cl)c1)CC2 (configuration not stated)
COc1ccc(-c2noc3ncnc(N4CCC(C(=O)NCCN5CCCCC5)CC4)c23)cc1
Cc1ccccc1-c1ccc(C(=O)NCCCn2ccnc2C(C)C)cn1
Cc1ncc(CO)c2cc(-c3nc(-c4ccccc4F)no3)c(=O)oc12
CCN1CCN(C(c2ccccc2)c2c(O)cc(C)n(CC)c2=O)CC1 (configuration not stated)
CCCC1(CCC)NC(=O)N(Cc2ncc(-c3ccccc3)o2)C1=O
O=Cc1cccc(-c2cc(F)cc(F)c2)c1
CCc1ccc(C2C(C(=O)Nc3ccccc3)=C(C)Nc3c(C(=O)Nc4ccc(F)cc4)cnn32)cc1 (configuration not stated)
Cn1c(CCN2CCCCC2)nc2cc(NC(=O)c3ccccc3Cl)ccc21
Cc1ccccc1NC(=O)C(C)Sc1ccc(C(F)(F)F)cn1 (configuration not stated)

Potency, active:
COCCN1Cc2nc(NCc3ccccc3)ccc2OCC1=O 35.5 µM
O=C(NC1CCN(c2cc(-c3ccc(Cl)cc3)[nH]n2)C1)c1c[nH]c2ccccc12 (configuration not stated) 11.2 µM
O=C1COc2ccc(Nc3ccccc3F)nc2CN1Cc1ccccc1F 35.5 µM
Cc1cccnc1NC(=O)C1c2ccccc2C(=O)N(C2CCCC2)C12CCCC2 (configuration not stated) 15.8 µM
Cc1ccsc1C(=O)N1CCCC2(C1)Nc1cccnc1NC2=NC1CCCC1 (configuration not stated) 25.1 µM
Cc1nc2scc(CC(=O)NC(C)C)n2c(=O)c1-c1cc(C)n(-c2cccc(Cl)c2)n1 28.2 µM
COc1ccccc1-c1[nH]nc2ncc(-c3cccc(CO)c3)nc12 39.8 µM
CCOc1cccc(CN2CCC3(CC2)CN(C)CC3COC)c1 (configuration not stated) 14.1 µM
O=C(Nc1ccccc1F)c1ccc2c(c1)n(Cc1ccccc1)c(=O)c1ccnn12 31.6 µM
c1cc(-c2ccsc2)n2nc(C3CCCO3)nc2n1 (configuration not stated) 25.1 µM
COCCNc1ncccc1-c1noc([C@@H]2CCCN2Cc2ccc3c(c2)OCO3)n1 31.6 µM
COc1ccc(NC(=O)c2cc3c(N(C)Cc4ccccc4)nc(C)cn3n2)cc1F 17.8 µM
Nc1nc2c(s1)C(c1ccccc1)CC(=O)N2 (configuration not stated) 28.2 µM
COc1ccc(OCC2(C)COc3ccc(C(=O)Nc4cccnc4)cc3N2)cc1 (configuration not stated) 31.6 µM

From PubChem BioAssay AID1347165 (National Center for Advancing Translational Sciences (NCATS), 2019)
